Over roughly 33,000 sequences, “E-score (-0.5 to 0.5)” has its median near -0.056; the highest 2% begin near 0.38. The entries come from a sample that favours the highest values as a whole.
biological target: Stb4 (UniProt P50104); assay: PBM E-score (8-mer binding enrichment) (E-score (-0.5 to 0.5)); higher = stronger / more preferred TF binding; conditions: protein concentration: 200 nM; construct: GST-DNA-binding domain
Protocol: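 Universal 'all 10-mer' protein binding microarrays (Agilent AMADID 015681) probed with GST-tagged S. cerevisiae TFs (full-length or DBD) made by in vitro transcription/translation (PURExpress), about 100-200 nM. Bound TF was detected with fluorescent anti-GST. Each ungapped 8-mer (which stands for itself and its reverse complement) is scored by the PBM enrichment score (E-score), a modified Wilcoxon-Mann-Whitney statistic from -0.5 to +0.5, computed with the Universal PBM Analysis Suite. Scale: above 0.35 generally sequence-specific binding.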

Sequence of UniProt P50104 (P50104 whole entry, the tested form may be a part): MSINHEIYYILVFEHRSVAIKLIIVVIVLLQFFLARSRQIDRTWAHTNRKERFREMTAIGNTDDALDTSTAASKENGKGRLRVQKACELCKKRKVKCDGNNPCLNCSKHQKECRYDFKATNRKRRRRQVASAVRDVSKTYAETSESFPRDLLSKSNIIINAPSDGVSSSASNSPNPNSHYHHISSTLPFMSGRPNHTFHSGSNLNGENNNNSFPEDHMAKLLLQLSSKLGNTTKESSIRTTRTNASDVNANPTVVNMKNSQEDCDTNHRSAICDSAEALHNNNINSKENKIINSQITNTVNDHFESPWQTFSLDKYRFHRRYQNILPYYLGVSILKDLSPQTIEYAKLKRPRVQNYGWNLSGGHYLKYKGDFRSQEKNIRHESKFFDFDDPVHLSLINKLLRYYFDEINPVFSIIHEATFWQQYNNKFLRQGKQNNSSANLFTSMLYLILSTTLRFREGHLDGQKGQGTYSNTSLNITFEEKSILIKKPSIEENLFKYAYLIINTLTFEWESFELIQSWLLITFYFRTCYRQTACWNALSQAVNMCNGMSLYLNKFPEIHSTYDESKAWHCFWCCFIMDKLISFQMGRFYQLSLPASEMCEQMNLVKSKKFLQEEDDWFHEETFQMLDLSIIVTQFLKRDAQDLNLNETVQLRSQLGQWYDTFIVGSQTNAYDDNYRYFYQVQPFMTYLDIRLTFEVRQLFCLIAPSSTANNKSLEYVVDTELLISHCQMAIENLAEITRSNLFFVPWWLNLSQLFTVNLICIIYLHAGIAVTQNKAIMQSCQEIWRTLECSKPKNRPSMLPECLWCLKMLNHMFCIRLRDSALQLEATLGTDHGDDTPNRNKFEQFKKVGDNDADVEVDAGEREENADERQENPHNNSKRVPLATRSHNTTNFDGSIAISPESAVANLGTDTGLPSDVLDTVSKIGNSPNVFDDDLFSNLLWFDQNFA

| Sequence | PBM E-score |
| --- | --- |
| TACGGAGA | 0.0409 |
| CCGTCGGA | 0.397 |
| GCCGAACC | 0.395 |
| ACGGAAGG | 0.313 |
| CCGGATCC | 0.395 |
| AAGGCGGG | -0.0393 |
| ACGATCCA | -0.0732 |
| AAACCCGT | -0.00663 |
| CAAGAAAG | -0.0821 |
| GCCGAATA | 0.427 |
| ACGTTCCC | 0.11 |
| ATCCCGAG | 0.439 |
| GGTTTTTA | -0.0968 |
| CCGGCCCG | 0.392 |
| CCGAACCC | 0.37 |
| CTAGATAC | 0.0146 |
| GGAGGAAC | -0.0445 |
| TAGGATCA | -0.0704 |
| CCGAATCG | 0.405 |
| GGTTCGGA | 0.442 |
| CGGATAAC | 0.452 |
| AACTCCGT | 0.206 |
| TCATCCGA | 0.473 |
| GTACCCAA | -0.0334 |
| ACACCGGG | 0.213 |

| Sequence | PBM E-score |
| --- | --- |
| AGCCGGAT | 0.396 |
| CCCGAGAA | 0.44 |
| GCGGCTAA | 0.287 |
| TCCGCCAA | 0.233 |
| CCGAAGAG | 0.417 |
| CGGATCGC | 0.361 |
| ACTTTCCG | 0.383 |
| ACCCGCTA | 0.151 |
| CAAATCTA | -0.211 |
| CTATCCAA | -0.268 |
| GCCGAGAC | 0.392 |
| GCAGGCCC | -0.0954 |
| ACCACTAA | -0.0511 |
| CTTCTTGC | -0.0322 |
| GATTGACC | 0.0279 |
| CAGTTCGG | 0.409 |
| AGCAGTAC | 0.0047 |
| AGTTTGAG | -0.092 |
| ACAGCATC | -0.102 |
| GTCGGGGA | 0.225 |
| GGGAAGAA | 0.0883 |
| CCGGGTAG | 0.355 |
| CCTATGAG | -0.227 |
| GGTAGACC | 0.143 |
| GCCCGGTA | 0.263 |

| Sequence | PBM E-score |
| --- | --- |
| CACGCATG | -0.209 |
| CACCGAAA | 0.201 |
| ACCGAACC | 0.336 |
| CACCCAGC | 0.0106 |
| ACAGATCG | -0.0736 |
| GCGTTCCA | -0.104 |
| GTCAGAAA | -0.203 |
| CGGACCTC | 0.124 |
| GAACGTCA | -0.175 |
| CAATTTAC | -0.00625 |
| AAGTTCGA | 0.0503 |
| AACTCCGA | 0.412 |
| CCCGGGTA | 0.407 |
| CTGTCGGA | 0.353 |
| CATGGGCG | -0.0118 |
| CACGAATA | -0.22 |
| AATCCGCC | 0.218 |
| TCACCCGA | 0.407 |
| ACGATCCC | 0.192 |
| ATGTCGGA | 0.389 |
| ACGCCGTA | -0.208 |
| ATTTCCGA | 0.47 |
| GTATCGAA | -0.0419 |
| AGTTCTCG | 0.0181 |
| AGGAGAAC | -0.179 |

| Sequence | PBM E-score |
| --- | --- |
| GCACCCGC | 0.285 |
| ATTTCCGC | 0.307 |
| ATGCCCAG | 0.0828 |
| GACCTGGA | -0.196 |
| AACCTCGA | -0.0623 |
| ATTGTAGA | -0.132 |
| GCCTCTCA | 0.0652 |
| TAATCGGA | 0.324 |
| CCGAGGGC | 0.431 |
| GATCCCAA | -0.0342 |
| CCCGAACC | 0.414 |
| ATTTCGCG | 0.0954 |
| GGTTGGAA | 0.12 |
| ACGAAGAA | -0.0766 |
| TGTAAGAA | 0.101 |
| GGATCATA | 0.228 |
| TCAGCCGA | 0.385 |
| GCGAGCTA | -0.0842 |
| CGCATCCG | 0.408 |
| ACACCGTG | 0.106 |
| AGTAAAAC | -0.181 |
| CAGCTTTA | -0.0389 |
| CCACCTAC | -0.246 |
| CCCGAATA | 0.397 |
| CTCCATTA | -0.148 |

| Sequence | PBM E-score |
| --- | --- |
| AACTCGGT | 0.286 |
| GCGACCAA | -0.183 |
| AGACCTTG | -0.312 |
| AGGATCGA | 0.00545 |
| GTGTCGCA | -0.0287 |
| ACTCGGGA | 0.44 |
| AATCGGCA | 0.32 |
| ATCTTCCC | 0.226 |
| CACCCGGC | 0.277 |
| ATGGTTTG | 0.117 |
| AGGGTATA | -0.029 |
| CCCGAGGC | 0.388 |
| ATACCCTG | -0.0928 |
| TCGAGCAA | -0.141 |
| GCGGAAGA | 0.317 |
| CCGAAAGA | 0.388 |
| GCGCATTA | 0.00939 |
| CACCTCGA | -0.0678 |
| ATTATGGG | -0.0331 |
| CTTTCGGC | 0.386 |
| CCCTATGC | -0.0929 |
| AAAGGCGA | -0.0639 |
| GGAGTGTA | 0.0839 |
| CTGAGGGA | -0.284 |
| ACCCCGTC | 0.167 |

| Sequence | PBM E-score |
| --- | --- |
| CCCGGAGC | 0.32 |
| CGTTCCCC | -0.014 |
| GCAGCCTA | -0.153 |
| ACGGATGC | 0.298 |
| ACGAGTAG | -0.11 |
| AGACTATG | -0.17 |
| AATGCGAA | 0.0466 |
| CCGGCCCA | 0.17 |
| AGCCGAAT | 0.426 |
| CCGAGCGG | 0.431 |
| CTAGGCAG | -0.169 |
| AACTGTGC | -0.157 |
| GATTCCCA | -0.109 |
| AGAAGTGC | -0.122 |
| CTGCCTAA | -0.169 |
| ACAATCTG | -0.064 |
| GCCGAGGC | 0.436 |
| GCCTCGCC | 0.0101 |
| CCGGCCGA | 0.356 |
| CGAGTCAA | -0.0247 |
| AGAAGGGG | -0.169 |
| GATCCGGA | 0.421 |
| AAGGTACA | -0.341 |
| AACCAAGC | -0.109 |
| GTCCGGAC | 0.283 |

| Sequence | PBM E-score |
| --- | --- |
| ACCGACCA | 0.141 |
| AGGATAAA | -0.0635 |
| GTCAGACA | -0.0277 |
| GCCTGCAA | -0.18 |
| TCGGCAGA | 0.41 |
| AGAGTGTA | -0.094 |
| ATAAACCC | 0.0851 |
| GTGGGAAC | -0.102 |
| CGGGTATC | 0.404 |
| ACGGCCCG | 0.284 |
| CGAGACGC | 0.14 |
| CCAGACGG | -0.0564 |
| CGTGCCCA | 0.00213 |
| AATCTAAG | -0.107 |
| CCGATCCC | 0.34 |
| CAACCATA | -0.251 |
| GGGTCGAC | 0.0843 |
| CTCCGGAA | 0.391 |
| GCGCGACC | -0.0286 |
| GTCAAAAC | -0.0364 |
| AGCAGCTG | -0.307 |
| CTTCGGGA | 0.439 |
| ACGAAAAC | 0.154 |
| TACCCGTA | 0.31 |
| GGAAGTGA | 0.245 |

| Sequence | PBM E-score |
| --- | --- |
| ATGCGGGG | 0.0133 |
| ATCTAACA | -0.00015 |
| GGCTCGGA | 0.466 |
| ACCTCGGA | 0.463 |
| CGGTCCAG | -0.0508 |
| AGTTCCTG | -0.14 |
| CGGCCCGA | 0.444 |
| AGATACTG | -0.169 |
| ACACTGAG | -0.128 |
| ACCATCCG | 0.406 |
| CCCATTCA | -0.0249 |
| AAACAGTT | -0.0803 |
| ACTCCAAC | -0.11 |
| CTCCCAAG | -0.114 |
| GTCGAATA | -0.181 |
| CCGAGTAA | 0.345 |
| CCCTCGCC | -0.217 |
| CCCGTCGA | 0.102 |
| CGGACAAG | 0.138 |
| ACCAAGAA | -0.0301 |
| TGCCAAAA | -0.0796 |
| GCGGAAGC | 0.336 |
| CAGATAGC | -0.0171 |
| CGACTAGA | -0.0326 |
| CGTCTTTA | -0.0915 |

| Sequence | PBM E-score |
| --- | --- |
| GCGCCGAA | 0.388 |
| ACGAGCAA | -0.0941 |
| TGGAACAA | -0.2 |
| CCCGAGGG | 0.404 |
| ACGAAATA | -0.111 |
| TATCCGCA | 0.408 |
| GGGGAATA | -0.0405 |
| GCCTCGGA | 0.444 |
| CGAGCACC | 0.204 |
| CTAAGTCA | -0.0795 |
| CGGGCCGA | 0.435 |
| CGGAACGC | 0.407 |
| ACGCCGAG | 0.352 |
| CGGATGGC | 0.347 |
| ATCGGGGA | 0.243 |
| AAAGCCCT | -0.106 |
| CACCGAAC | 0.224 |
| CATCAACC | 0.00345 |
| AGTTCGCA | -0.158 |
| GCCAATAA | 0.0672 |
| AACTAACT | 0.0909 |
| GCAAAAAA | 0.137 |
| GCGACGGA | 0.245 |
| ATGGCGTC | -0.158 |
| GGAAAGTA | 0.172 |
